Results as given in the supplement of paper PMC10849652.
Targets with a hit are over-represented here; the source holds about 7,900 in all. About 0.6% of all pairs of compound and target were hits.

Compound: c1cn2cc(-c3ccc4cn[nH]c4c3)nc(Nc3ccc(N4CCOCC4)cc3)c2n1 [entospletinib]
Assay: log2 fold change, soluble protein after heating vs DMSO (PISA); higher = thermal stabilisation; K562 cells, 10 uM, 30 min; active = over 0.2 and 3.5 SD of the protein, either way, in both replicates (recomputed)
Outline: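 Quantification of soluble protein used TMTpro 16plex LC-MS/MS, with channel sums equalised. Samples were the supernatant after 21,000xg for 90 min of pooled aliquots from K562 cells (2×10^6 cells/mL) treated with 10 μM compound for 30 min, heated for 3 min over 48°C-58°C, and extracted in PBS with 0.5% NP-40 at 4°C. Values, from duplicates, describe thermal stability against control samples on a log2 fold-change scale.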

UniProt Q9H081, sequence (Q9H081 whole entry, looked up): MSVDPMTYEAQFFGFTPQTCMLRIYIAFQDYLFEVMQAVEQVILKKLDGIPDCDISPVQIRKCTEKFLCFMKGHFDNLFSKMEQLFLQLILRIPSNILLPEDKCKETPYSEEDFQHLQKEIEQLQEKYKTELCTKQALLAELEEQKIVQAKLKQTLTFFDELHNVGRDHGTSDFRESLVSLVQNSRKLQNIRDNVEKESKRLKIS
UniProt Q8WVJ2, sequence (Q8WVJ2 whole entry, looked up): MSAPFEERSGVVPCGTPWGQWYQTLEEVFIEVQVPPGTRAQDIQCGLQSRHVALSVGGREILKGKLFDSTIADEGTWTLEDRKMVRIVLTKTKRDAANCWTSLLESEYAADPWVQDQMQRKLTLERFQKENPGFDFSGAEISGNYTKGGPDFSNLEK
UniProt Q9BT67, sequence (Q9BT67 whole entry, looked up): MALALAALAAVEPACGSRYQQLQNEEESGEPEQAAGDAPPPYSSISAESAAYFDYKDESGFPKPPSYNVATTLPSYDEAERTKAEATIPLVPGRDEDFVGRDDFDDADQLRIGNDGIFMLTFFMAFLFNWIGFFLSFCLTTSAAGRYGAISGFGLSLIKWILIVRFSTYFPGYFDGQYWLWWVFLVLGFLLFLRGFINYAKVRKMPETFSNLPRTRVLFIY
UniProt Q8WUY8, sequence (Q8WUY8 whole entry, looked up): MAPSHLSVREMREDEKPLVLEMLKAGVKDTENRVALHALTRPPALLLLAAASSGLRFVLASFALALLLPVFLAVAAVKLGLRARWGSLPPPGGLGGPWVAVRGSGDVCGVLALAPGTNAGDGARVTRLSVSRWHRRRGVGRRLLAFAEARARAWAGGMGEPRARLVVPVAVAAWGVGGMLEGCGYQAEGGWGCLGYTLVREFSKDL
UniProt P48645, sequence (P48645 whole entry, looked up): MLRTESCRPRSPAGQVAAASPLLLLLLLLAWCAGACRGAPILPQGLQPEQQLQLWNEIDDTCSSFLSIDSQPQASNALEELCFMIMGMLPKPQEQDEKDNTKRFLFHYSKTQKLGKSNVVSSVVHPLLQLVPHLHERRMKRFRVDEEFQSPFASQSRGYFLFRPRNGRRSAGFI
UniProt P03886, sequence (P03886 whole entry, looked up): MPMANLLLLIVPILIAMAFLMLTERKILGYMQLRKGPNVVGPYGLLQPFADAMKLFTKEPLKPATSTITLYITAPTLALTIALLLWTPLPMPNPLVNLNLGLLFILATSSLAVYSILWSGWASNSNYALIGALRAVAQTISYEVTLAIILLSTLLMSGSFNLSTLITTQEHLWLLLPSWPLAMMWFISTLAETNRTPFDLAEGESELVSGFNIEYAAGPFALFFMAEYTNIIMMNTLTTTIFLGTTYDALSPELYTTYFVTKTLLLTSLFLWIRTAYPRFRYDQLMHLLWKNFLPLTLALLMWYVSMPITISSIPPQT
UniProt Q9NRP0, sequence (Q9NRP0 whole entry, looked up): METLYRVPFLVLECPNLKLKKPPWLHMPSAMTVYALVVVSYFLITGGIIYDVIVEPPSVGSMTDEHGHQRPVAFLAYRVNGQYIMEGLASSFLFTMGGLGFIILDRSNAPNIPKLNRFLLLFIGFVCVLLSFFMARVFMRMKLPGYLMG
UniProt Q8WX92, sequence (Q8WX92 whole entry, looked up): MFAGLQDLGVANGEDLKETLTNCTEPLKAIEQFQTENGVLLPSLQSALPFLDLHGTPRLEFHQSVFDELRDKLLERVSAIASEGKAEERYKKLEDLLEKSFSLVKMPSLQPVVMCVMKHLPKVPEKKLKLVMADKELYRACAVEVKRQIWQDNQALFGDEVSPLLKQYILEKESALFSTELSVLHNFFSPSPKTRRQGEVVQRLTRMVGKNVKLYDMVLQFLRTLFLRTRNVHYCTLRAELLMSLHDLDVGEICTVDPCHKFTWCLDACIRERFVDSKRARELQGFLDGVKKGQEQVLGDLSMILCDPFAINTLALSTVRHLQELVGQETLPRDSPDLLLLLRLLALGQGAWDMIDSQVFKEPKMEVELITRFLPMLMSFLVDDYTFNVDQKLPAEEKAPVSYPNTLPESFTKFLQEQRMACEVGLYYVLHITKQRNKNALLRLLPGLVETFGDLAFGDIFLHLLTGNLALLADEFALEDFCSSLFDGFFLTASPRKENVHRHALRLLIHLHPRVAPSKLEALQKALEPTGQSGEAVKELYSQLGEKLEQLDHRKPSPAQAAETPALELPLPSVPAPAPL
UniProt O60313, sequence (O60313 whole entry, looked up): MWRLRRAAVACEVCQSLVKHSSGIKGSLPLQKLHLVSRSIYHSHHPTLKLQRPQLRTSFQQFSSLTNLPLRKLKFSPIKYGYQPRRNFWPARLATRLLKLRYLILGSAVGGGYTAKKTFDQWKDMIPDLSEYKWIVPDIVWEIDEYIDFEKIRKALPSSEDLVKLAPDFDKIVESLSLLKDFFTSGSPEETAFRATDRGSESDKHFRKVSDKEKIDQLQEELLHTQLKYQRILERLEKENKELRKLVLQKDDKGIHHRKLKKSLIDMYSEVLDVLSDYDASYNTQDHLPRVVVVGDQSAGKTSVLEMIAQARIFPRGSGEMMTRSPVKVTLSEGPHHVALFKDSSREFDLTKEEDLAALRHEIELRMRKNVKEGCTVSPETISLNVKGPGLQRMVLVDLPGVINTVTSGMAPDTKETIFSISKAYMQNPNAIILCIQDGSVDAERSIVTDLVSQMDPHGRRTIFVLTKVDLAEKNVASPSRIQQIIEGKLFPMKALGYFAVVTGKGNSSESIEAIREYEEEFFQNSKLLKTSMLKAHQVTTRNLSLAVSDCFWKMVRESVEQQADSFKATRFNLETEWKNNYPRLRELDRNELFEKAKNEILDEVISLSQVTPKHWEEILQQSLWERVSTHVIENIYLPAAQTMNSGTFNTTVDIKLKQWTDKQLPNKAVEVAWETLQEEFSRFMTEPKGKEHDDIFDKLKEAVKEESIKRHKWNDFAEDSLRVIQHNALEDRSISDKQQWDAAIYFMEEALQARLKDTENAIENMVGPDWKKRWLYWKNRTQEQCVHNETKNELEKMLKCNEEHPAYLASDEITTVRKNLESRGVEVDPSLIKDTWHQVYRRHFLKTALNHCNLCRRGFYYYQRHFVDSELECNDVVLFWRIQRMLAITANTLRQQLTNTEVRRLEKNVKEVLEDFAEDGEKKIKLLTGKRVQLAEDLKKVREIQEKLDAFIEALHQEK
UniProt Q9BRA0, sequence (Q9BRA0 whole entry, looked up): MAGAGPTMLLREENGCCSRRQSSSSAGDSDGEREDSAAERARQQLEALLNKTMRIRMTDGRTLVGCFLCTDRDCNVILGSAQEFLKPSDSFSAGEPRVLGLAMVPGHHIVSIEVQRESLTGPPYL
UniProt Q8N543, sequence (Q8N543 whole entry, looked up): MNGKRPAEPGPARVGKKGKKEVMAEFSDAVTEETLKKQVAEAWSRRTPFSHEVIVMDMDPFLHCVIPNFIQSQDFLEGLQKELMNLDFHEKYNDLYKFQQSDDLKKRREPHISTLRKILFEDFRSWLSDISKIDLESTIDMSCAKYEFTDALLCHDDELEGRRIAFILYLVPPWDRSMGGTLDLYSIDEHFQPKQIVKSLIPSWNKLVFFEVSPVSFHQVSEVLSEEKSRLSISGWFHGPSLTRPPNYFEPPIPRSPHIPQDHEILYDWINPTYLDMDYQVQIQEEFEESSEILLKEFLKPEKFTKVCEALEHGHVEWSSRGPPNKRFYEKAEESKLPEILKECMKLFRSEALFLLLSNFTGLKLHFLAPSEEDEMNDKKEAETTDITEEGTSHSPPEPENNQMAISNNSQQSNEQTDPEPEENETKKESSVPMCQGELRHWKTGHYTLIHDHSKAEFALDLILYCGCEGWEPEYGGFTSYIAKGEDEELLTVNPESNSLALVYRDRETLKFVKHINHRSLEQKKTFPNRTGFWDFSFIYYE
UniProt O60551, sequence (O60551 whole entry, looked up): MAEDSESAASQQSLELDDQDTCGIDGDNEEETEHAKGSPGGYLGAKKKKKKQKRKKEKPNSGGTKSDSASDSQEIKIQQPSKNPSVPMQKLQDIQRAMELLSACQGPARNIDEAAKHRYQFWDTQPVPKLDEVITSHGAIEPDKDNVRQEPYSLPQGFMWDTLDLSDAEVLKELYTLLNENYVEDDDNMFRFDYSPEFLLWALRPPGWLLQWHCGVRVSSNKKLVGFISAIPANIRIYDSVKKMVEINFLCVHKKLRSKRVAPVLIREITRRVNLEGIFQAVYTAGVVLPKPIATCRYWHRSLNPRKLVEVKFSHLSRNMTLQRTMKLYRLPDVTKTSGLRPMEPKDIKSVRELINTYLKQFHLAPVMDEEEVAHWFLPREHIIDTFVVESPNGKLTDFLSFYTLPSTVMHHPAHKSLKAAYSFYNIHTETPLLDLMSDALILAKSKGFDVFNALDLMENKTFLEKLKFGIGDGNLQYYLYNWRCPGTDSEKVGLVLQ
UniProt Q9NZT2, sequence (Q9NZT2 whole entry, looked up): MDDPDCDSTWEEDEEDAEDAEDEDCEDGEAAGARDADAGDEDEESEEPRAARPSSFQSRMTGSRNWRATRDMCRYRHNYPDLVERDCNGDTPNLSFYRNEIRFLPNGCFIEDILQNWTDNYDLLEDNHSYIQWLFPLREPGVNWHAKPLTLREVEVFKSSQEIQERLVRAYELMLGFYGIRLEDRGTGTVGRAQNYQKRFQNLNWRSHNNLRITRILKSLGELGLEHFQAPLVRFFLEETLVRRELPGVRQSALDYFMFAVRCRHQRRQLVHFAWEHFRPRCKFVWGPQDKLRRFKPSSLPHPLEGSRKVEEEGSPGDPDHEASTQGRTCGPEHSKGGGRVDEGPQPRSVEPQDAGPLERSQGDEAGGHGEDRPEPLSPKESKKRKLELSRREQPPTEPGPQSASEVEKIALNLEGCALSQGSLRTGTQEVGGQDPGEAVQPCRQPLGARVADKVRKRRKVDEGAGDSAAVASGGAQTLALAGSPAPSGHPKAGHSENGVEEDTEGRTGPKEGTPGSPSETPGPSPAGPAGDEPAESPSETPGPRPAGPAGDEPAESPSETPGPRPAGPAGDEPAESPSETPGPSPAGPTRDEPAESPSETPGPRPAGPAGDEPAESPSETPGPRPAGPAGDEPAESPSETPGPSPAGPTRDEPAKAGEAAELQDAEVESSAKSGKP

log2 fold change, inactive:
NIPSNAP3B (UniProt Q9BS92) -0.03
OXA1L (UniProt Q15070) -0.014
MSH3 (UniProt P20585) -0.095
NSMCE2 (UniProt Q96MF7) -0.052
MRPS31 (UniProt Q92665) 0.065
NR2C2 isoform 2 (UniProt P49116) 0.019
NCL (UniProt P19338) 0.102
OSTM1 (UniProt Q86WC4) 0.118
OPA1 isoform 2 (UniProt O60313) -0.008
NELFB isoform 2 (UniProt Q8WX92) -0.039
OSTC (UniProt Q9NRP0) 0.034
MIS12 (UniProt Q9H081) -0.003
MRFAP1 (UniProt Q9Y605) 0.005
NMT2 (UniProt O60551) 0.023
MRPS33 (UniProt Q9Y291) 0.086
NUDCD2 (UniProt Q8WVJ2) -0.005
OGFR (UniProt Q9NZT2) -0.008
NAA38 isoform 2 (UniProt Q9BRA0) 0.13
MYL12B (UniProt O14950) -0.03
MRPS18B (UniProt Q9Y676) 0.028
NDFIP1 (UniProt Q9BT67) -0.003
NDUFB10 (UniProt O96000) 0.003
MRPL50 (UniProt Q8N5N7) -0.005
OSBPL3 (UniProt Q9H4L5) 0.171
NA, A0A494C071 -0.105
NAT14 (UniProt Q8WUY8) 0.007
NMU (UniProt P48645) 0.078
MINK1 (UniProt Q8N4C8) -0.026
OGFOD1 (UniProt Q8N543) 0.018
NFYC (UniProt Q13952) 0.033
OXR1 (UniProt Q8N573) -0.019
NCOR1 (UniProt O75376) 0.067
MT-ND1 (UniProt P03886) 0.1
MPP1 (UniProt Q00013) 0.056
